From PubChem BioAssay (EPA / NIEHS)
Values joined by “and” are separate entries in the source; they are usually repeats but may differ in a detail not shown here. Identical values can stand only once. Active and inactive are the calls of the source. Rule for the calls: active = hit-call score of the fitted dose curve at least 0.9, where 1 is the maximum; inactive = score below 0.9.

Experiment: CCTE_Shafer_MEA_acute_spike_number: CCTE's Neural Acute Assay for Total Number of Spikes, Shafer Lab (AID 2284008);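 for AC50: curve fitted for decrease in spike count so AC50 reflects inhibitors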
Protocol: CCTE_Shafer_MEA_acute assay is conducted using Axion Biosystems 48 well microelectrode array (MEA) plates and Maestro recording system. Each well of the MEA plate contains a grid of 16 microelectrodes embedded in the culture surface. Electrically active cells, such as neurons, can be cultured over the electrodes, and electrical activity in these cells can be recorded extracellularly. The spontaneous firing of neurons is captured from each electrode on a microsecond timescale providing both temporally and spatially precise data. […] The CCTE_Shafer_MEA_acute assay uses primary cultures of rat cortical neurons. As these cultures mature over time, neural networks develop functional activity and form cohesive networks in which electrical activity can be highly coordinated. Baseline 40-minute recordings are made on days post-plating 13 or 15, followed by a secondary 40-minute recording after chemical exposure.CCTE_Shafer_MEA_acute_spike_number is a component of the CCTE_Shafer_MEA_acute assay. It measures the total number of spikes (action potential firings) in a 40-minute recording in a microelectrode array (MEA) using Axion Biosystems Maestro 768 channel amplifier with the AxIS adaptive spike detector. The recordings before and after chemical treatment are used to calculate a percent change in the spike number in each well. Data from the assay component CCTE_Shafer_MEA_acute_spike_number was analyzed into 1 assay endpoint. This assay endpoint, CCTE_Shafer_MEA_acute_spike_number, was analyzed in the negative analysis fitting direction relative to DMSO as the negative control and baseline of activity. Using a type of functional reporter, gain or loss-of-signal activity can be used to understand electrical activity.
Spontaneous activity in the cortical cultures was recorded using an Axion Biosystems Maestro 768 channel amplifier and Axion Integrated Studios (AxIS) v1.8 (or later) software. The amplifier recorded from all channels simultaneously (gain = 1200 x; sampling rate = 12.5 kHz/channel): raw signals were filtered with a Butterworth band-pass filter (300-5000 Hz), which filters out slower local field potentials leaving only fast potentials, i.e., "spikes", arising from extracellular currents associated with action potentials (Pine 2006; Wheeler and Nam 2011). On-line spike detection of filtered signals was conducted with the AxIS adaptive spike detector, using a threshold of 8x the root mean squared (rms) noise on each channel. Any electrodes with rms noise levels greater than 5 uV were grounded (e.g., no data were recorded). Once grounded, an electrode was grounded for the duration of the experiment. All recordings were conducted at 37 C. Wells were deemed usable if on the day of the exposure >/= 10 electrodes were active (defined as >/= 5 spikes/min). On DIV 13 or 15, a minimum of three wells from one cortical culture preparation were treated with each compound (0.03-40 uM). Prior to recording baseline activity, each mwMEA plate was placed in the Maestro at 37 C and allowed to sit for 20 min while firing rates stabilized. Baseline activity (40 min) was recorded before the addition of each compound. An additional 40 min of spontaneous activity was recorded in the presence of each compound. Changes in network parameters relative to baseline were assessed following compound treatment.
In the case of O=C(N[C@H](c1ccccc1)[C@@H]1CN2CCC1CC2)c1c(Cl)ccc(C(F)(F)F)c1Cl, the AC50 is reported as 1.55 µM (active). With O=[N+]([O-])C(Br)(CO)CO the AC50 was 33.6 µM (active). With O=[N+]([O-])c1ccc(Oc2ccc(Cl)cc2Cl)cc1 the AC50 was 9.28 µM (active). For O=P(OCCCl)(OCCCl)OCCCl, the outcome was “inactive”. For CC(C)(O)c1cnn2c(-c3ccc(F)c(-c4c(F)cccc4C#N)c3)cnc2n1, the AC50 was 0.713 µM (active). For CCCCCCCCn1sccc1=O, the outcome was “inactive”. For CC(C)COC(=O)c1ccccc1C(=O)OCC(C)C, the AC50 was 7.13 µM (active). With CCC(C)c1ccc(O)cc1 (stereo not given) the AC50 was 20 µM (active). In the case of N#CC(Br)Br, the outcome is reported as “inactive”. In the case of CCN(CC)CCO, the outcome is reported as “inactive”. With COC(=O)Nc1nc2ccccc2[nH]1 the outcome was “inactive”. With ClC1=C(Cl)[C@]2(Cl)[C@H]3[C@H]([C@@H]4C=C[C@H]3C4)[C@@]1(Cl)C2(Cl)Cl the outcome was “inactive”. With Clc1ccc(C(c2ccc(Cl)cc2)C(Cl)Cl)cc1 the AC50 was 2.95 µM (active). In the case of CCN(CC)N=O, the outcome is reported as “inactive”. For O=Cc1ccco1, the outcome was “inactive”. In the case of CC(C)(OOC(C)(C)c1ccccc1)c1ccccc1, the outcome is reported as “inactive”. For CC(C)(C)C(O)(CCc1ccc(Cl)cc1)Cn1cncn1 (stereo not given), the AC50 was 3.76 µM (active). With CCC[CH2][Sn]([Cl])([CH2]CCC)[CH2]CCC the AC50 was 40.1 nM (active) and 70.2 nM (active). In the case of Cc1cc(N=Nc2ccccc2C)ccc1N, the outcome is reported as “inactive”. In the case of c1ccc(NNc2ccccc2)cc1, the outcome is reported as “inactive”. For CCCCCOC(=O)c1ccccc1C(=O)OCCCCC, the AC50 was 2.58 µM (active). With Clc1ccc(C(c2ccc(Cl)cc2)C(Cl)(Cl)Cl)cc1 the outcome was “inactive”. With CCCCOC(=O)c1ccccc1C(=O)OCc1ccccc1 the AC50 was 3.11 µM (active). In the case of [Cl-].[Cl-].[Hg+2], the AC50 is reported as 31.4 µM (active). With ClCCOCCCl the outcome was “inactive”. In the case of C[N+](C)(C)CC1CO1 (stereo not given), the outcome is reported as “inactive”. In the case of Cc1ccc(N)c(N)c1, the outcome is reported as “inactive”. In the case of O=C(Oc1ccc(Br)cc1)N1CCN2CCC1CC2, the outcome is reported as “inactive”. For c1ccc(N=Nc2ccccc2)cc1, the outcome was “inactive”. For ClC1=C(Cl)C2(Cl)C3C(Cl)C=CC3C1(Cl)C2(Cl)Cl (stereo not given), the AC50 was 7.52 µM (active).
